The text below walks through data of PubChem BioAssay AID651702 (NMMLSC, 2012).

Structures are written as SMILES. Hit rate of the full screen: of about 360,000 compounds, about 2,400 (0.67%) were called active.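 How the source made its calls: active means inhibition above about 55% (limit read from the data); inconclusive means no clear call, values can overlap the other calls; inactive means the rest.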 The full list was thinned out, with actives kept by preference.

A short description of this assay: LAMP-1 surface exposure blockers, TALL-104 cells – cell-based, flow cytometry, MLPCN library, primary screen (AID 651702). Particulars: TALL-104 LAMP-1 surface exposure, at 10 µM, stronger effect = higher value, cells stimulated with thapsigargin and PMA.
As a reminder, the inhibition is the relative decrease from the control value, in per cent. Consider `OC(COc1ccc(CN2CCSCC2)cc1)CN1CCCCC1` (stereo unspecified), for which the inhibition was 19.9% (inactive).
For `Cc1c(Cl)cccc1NC(=O)CCC(=O)N/N=C/c1ccco1`, the inhibition is 4.7% (inactive).
Under `O=C(CN1C(=O)/C(=C\c2ccc(C(F)(F)F)cc2)Sc2ccccc21)NCc1ccco1` stands -0.7% (inactive); under `COc1cccc(CN(C)CC2CCCN(CCc3ccc(Cl)cc3)C2)c1OC` (stereo unspecified), 75.1% (active); under `COc1ccc(OCc2nnc3n2N=C(c2ccccc2)C(CC(=O)O)S3)cc1` (stereo unspecified), 32.9% (inactive).
Regarding `Cn1cnc(S(=O)(=O)Nc2ccc3c(c2)OCCO3)c1`, the inhibition is 5.9% (inactive).
In the case of `CC1=NCCN1S(=O)(=O)c1ccc(Br)c(C)c1`, the inhibition is -1.3% (inactive).
To `Cc1ccc(-n2nc(N)c3c(=O)oc(N(C)C)nc32)cc1` belongs -0.9% (inactive); to `COc1ccccc1NS(=O)(=O)c1ccc(C(=O)N2CCN(c3ccccc3O)CC2)cc1`, 2.1% (inactive).
`Cc1cnc(C(=O)OCC(=O)N2CCc3ccccc32)cn1`: the inhibition was 0.3% (inactive).
Take `Cc1nn(CC(=O)NCCc2ccccc2)c(=O)c2cc3occc3n12`: the inhibition is -1.6% (inactive).
For `COc1ccc([C@H]2CC(=O)C=C(c3ccc(OC(F)(F)F)cc3)C2)cc1OC`, the inhibition was -1.8% (inactive).
For `CCCCCn1c(=O)[nH]c2cc(C(=O)NCCCN3CCCCC3C)ccc2c1=O` (stereo unspecified), the inhibition is -0.7% (inactive).
For `CC1CCCC(C)N1C(=O)CSc1nnnn1C1CCCC1` (stereo unspecified), the inhibition was -4% (inactive).
In the case of `CC(C)CC(=O)Nc1cc(C(F)(F)F)ccc1N1CCOCC1`, the inhibition is -2.5% (inactive).
Turning to `CCOC(=O)N1CCC(Nc2c(NCCN3CCN(c4cccc(Cl)c4)CC3)c(=O)c2=O)CC1`, the inhibition was 1.5% (inactive).
With `CN1CCN(CCCCOc2cccc3ccccc23)CC1`, the inhibition was 24.7% (inactive).
To `CCc1ccc(Nc2n[n+](-c3ccccc3)c(-c3cccc(Cl)c3Cl)s2)cc1` belongs 5.9% (inactive); to `COc1ccc(/C=C/c2nnc(NC(=O)C(C)C)s2)cc1`, 2% (inactive).
Take `CCOc1ccc(N2C(=O)CN(c3cccc4ccccc34)C2=S)cc1`: the inhibition was -2.1% (inactive).
`CCOc1ccc(/C=C/C(=O)OCC(=O)c2ccccc2OC)cc1OC`: the inhibition is -4.4% (inactive).
For the compound `CN1C(C(=O)NCC2CC2)CC2Cn3c(nc4ccccc43)C21` (stereo unspecified), the inhibition was -1.8% (inactive).
`Cc1ccc([N+](=O)[O-])c(OCCCNCC(C)O)c1` (stereo unspecified): the inhibition is 0% (inactive).
In the case of `CC1CCN(c2ccc([N+](=O)[O-])cc2C(N)=O)CC1`, the inhibition was 60.4% (active).
`COc1cccc(CNc2nc(C(F)(F)F)nc3ccccc23)c1`: the inhibition is 65.7% (active).
For `Cc1nc2c(C(=O)NCc3ccc4c(c3)OCO4)c[nH]n2c(=O)c1Cc1ccccc1F`, the inhibition was -2.7% (inactive).
Regarding `COc1ccc(-c2oc3ncn(Cc4ccco4)c(=N)c3c2-c2ccc(OC)cc2)cc1`, the inhibition is 24.9% (inactive).
With `C=CCn1c(CCNC(=O)c2ccccc2F)nnc1SCC(=O)Nc1ccc(OC)cc1`, the inhibition was -1.4% (inactive).
In the case of `O=C(CNC(=O)N1CC(=O)Nc2ccccc21)Nc1ccc(Br)cc1F`, the inhibition is 4.6% (inactive).
Turning to `O=S(=O)(Nc1ccc(OC(F)(F)F)cc1)c1cccc2nonc12`, the inhibition was -6.5% (inactive).
With `Cc1cccc(C)c1NC(=O)CCS(=O)(=O)c1cccc2nsnc12`, the inhibition was -2.7% (inactive).
To `Cc1ccc2nc(COc3ccc(N(C)S(=O)(=O)c4ccccc4)cc3)cc(=O)n2c1` belongs 2% (inactive); to `COc1ccc(C23NCCN2C(=O)c2ccccc23)cc1` (stereo unspecified), 8.9% (inactive).
Regarding `CCOc1cc(/C=C(\C#N)c2nc(-c3cccs3)c(NC(C)=O)s2)ccc1O`, the inhibition is 69.2% (active).
Under `CCCCC(CC)CNCc1cccn1CCN1CCOCC1` (stereo unspecified) stands 19.8% (inactive); under `Cc1cc(SCC(=O)c2ccccc2)nc(SCC(=O)c2ccccc2)n1`, 78.5% (active).
As for `COc1cc(NC(=O)COC(=O)c2cc(S(=O)(=O)N3CCOCC3)ccc2F)cc(OC)c1`, the inhibition was -1.4% (inactive).
For the compound `CC(C)CN1CC(C)C(=O)N(c2ccccc2)C1=S` (stereo unspecified), the inhibition was 1.4% (inactive).
Under `CCOC(=O)C1C(C)C(C(C)(C)C)N(S(=O)(=O)c2ccc(C)cc2)C1c1ccccc1` (stereo unspecified) stands -9.6% (inactive).
Under `NS(=O)(=O)c1ccc(-c2ccc(/C=C3\SC(=O)NC3=O)o2)cc1` stands -14.3% (inactive); under `COc1ccc2c(c1)c(C(=O)N/N=C/c1cccs1)c(C)n2C`, 0.8% (inactive); under `Cc1ccc(S(=O)(=O)NC(C(=O)N2CCOCCOCCOCCOCC2)c2ccccc2)cc1` (stereo unspecified), -7% (inactive).
As for `Cc1cnc(C(=O)OCc2c(C)cc(C(C)(C)C)cc2C)cn1`, the inhibition is 63.8% (active).
On to `COC(=O)C1=C(C)N(Cc2ccccc2)C(=NCCCOC(C)C)N[C@H]1c1ccccc1`, for which the inhibition is -2.7% (inactive).
Regarding `CC(C)Cn1cnc2c(SCc3ccc(Cl)cc3)nc(N)nc21`, the inhibition was 90.1% (active).
To `CCN1CCN(CCNC(=O)c2ccc3c(c2)NC(=O)/C(=C\c2cccc(Cl)c2)S3)CC1` belongs 10.1% (inactive).
To `COc1ccc(CC(=O)N[C@@H]2c3cc(OC)c(OC)cc3C[C@H]2OCc2ccccc2)cc1` belongs -2.2% (inactive); to `COc1ccc2[nH]c(=O)c(C3c4cc(OC)c(OC)cc4CCN3C(=O)c3ccco3)cc2c1` (stereo unspecified), -2.2% (inactive).
In the case of `Cc1cc(=O)cc(C)[nH]1`, the inhibition was -3.9% (inactive).
Take `CCOC(=O)C1(CCOc2ccccc2)CCN(Cc2ccc(C#CCCO)cc2)CC1`: the inhibition was 55.8% (active).
To `COc1ccccc1CN1CCN(Cc2cc(OC)c(OC)cc2OC)CC1` belongs 4.3% (inactive); to `CC1CCCCC1NC(=O)Cn1c(=O)cnc2ccccc21` (stereo unspecified), 25.2% (inactive); to `COc1ccc(CC(NC(C)=O)C(=O)NC2CCN(C(=O)c3ccc(Cl)cc3)CC2)cc1` (stereo unspecified), -6.3% (inactive).
Regarding `CCOC(=O)C1(C)CCCN(C(=O)c2ccc(N(C)C)cc2)C1` (stereo unspecified), the inhibition was -2.4% (inactive).
Under `COc1ccccc1C1=Nc2cccc3cccc(c23)N1` stands 65.7% (active); under `CCOC(=O)CCCNC(=O)CN1C(=O)NC(CCc2ccccc2)C1=O` (stereo unspecified), -0.3% (inactive).
`O=C(NCC(F)(F)F)Nc1nnc(C(F)(F)F)s1`: the inhibition was 4.2% (inactive).
Consider `CCOC(=O)C1CCN(C(=O)CN2C(=O)c3cccnc3Oc3ccc(C)cc32)CC1`, for which the inhibition is -4.5% (inactive).
On to `O=S(=O)(c1cccc2nonc12)N1CCN(c2cccc(Cl)c2)CC1`, for which the inhibition is -11.1% (inactive).
For `COc1ccc(NC(=O)/C(Cl)=C(/Cl)S(=O)Cc2ccc(C)cc2)cn1` (stereo unspecified), the inhibition was 103% (active).
Turning to `Oc1ccc2ccccc2c1N=Nc1nccs1`, the inhibition is 61.9% (active).
As to `COc1cc(NC(=O)c2ccccc2)c(OC)cc1NC(=O)Cc1ccccc1`, the inhibition was 0% (inactive).
Consider `CN(C)CCNC(=O)c1ccc(-c2cn3c(-c4ccc(Oc5ccccc5)cc4)cnc3cn2)cc1`, for which the inhibition was 57.2% (active).
With `COc1ccccc1C1=CC(=O)CCC1`, the inhibition is 47.3% (inactive).
With `OCCNCCOc1ccc(Cl)c(Cl)c1`, the inhibition was 6.6% (inactive).
As to `COc1ccc(C2OC(CCc3ccccc3)Cc3[nH]c(=S)[nH]c(=O)c32)cc1` (stereo unspecified), the inhibition is -3% (inactive).
As for `Cc1cc2oc(=O)cc(CN(C)Cc3ccccc3)c2cc1Cl`, the inhibition is -1.1% (inactive).
Regarding `CC[C@@H]1CC2=C(C(=O)OC(C)(C)O2)[C@@H](CC)O1`, the inhibition was -0.8% (inactive).
In the case of `O=C(CN1C(=O)NC2(CCCCCC2)C1=O)NCc1cccs1`, the inhibition is -5.2% (inactive).
`COc1ccccc1Nc1nnc(SC(C)C(=O)NC2CC2)s1` (stereo unspecified): the inhibition is 1.8% (inactive).
For `COc1c(C)cc(C(=O)C2CCCN(S(=O)(=O)c3c(C)noc3C)C2)cc1C` (stereo unspecified), the inhibition was -1.1% (inactive).
Take `CCOC(=O)C1CCN(Cc2c(C(=O)N3CCOCC3)nc3c(C)cccn23)CC1`: the inhibition is -2.4% (inactive).
As for `CCCCNC(=O)C(C)N(CCN(C)C)C(=O)CCCCCN1C(=O)NC(c2ccc(Cl)cc2)C(C(=O)OCc2ccccc2)=C1C` (stereo unspecified), the inhibition was 61.8% (active).
Under `COc1ccc(OC)c(NC(=O)CN(Cc2ccc(Cl)cc2)S(C)(=O)=O)c1` stands 6.3% (inactive).
Under `O=C(O)c1cc(S(=O)(=O)N(Cc2ccccc2)c2ccccc2)ccc1Cl` stands -1% (inactive); under `CCC(C(=O)NCc1cccnc1)n1nc(C)c2sc3ccccc3c2c1=O` (stereo unspecified), 5.3% (inactive); under `COCCc1nn2c(=O)cc(COC(=O)c3cc(OC)c(OC)c(OC)c3)nc2s1`, -0.5% (inactive).
Regarding `CCCC(NC(=O)c1ccccc1)c1nc2ccccc2n1Cc1ccc(C(=O)OC)o1` (stereo unspecified), the inhibition was 0.5% (inactive).
Consider `CC1CCCN(CC(=O)Nc2cc(Cl)ccc2Oc2ccccc2)C1` (stereo unspecified), for which the inhibition was 96.4% (active).
Turning to `COc1cccc(CNc2nc(NCc3cccs3)nc3ccsc23)c1`, the inhibition is 21% (inactive).
As to `CCCCC[C@H](C)N1C[C@@H](COCc2ccccc2)Oc2cc(N3CC[C@@H](N(C)C)C3)ccc2S1(=O)=O`, the inhibition is 56.2% (active).
With `O=C1CCC([N+](=O)[O-])C(c2ccccc2Br)N1` (stereo unspecified), the inhibition was -1.2% (inactive).
Under `CCn1c(-c2ccoc2C)n[nH]c1=S` stands 0.6% (inactive).
`CCn1c(O)c2ccc(C(=O)N=NC(=O)c3cccnc3)cc2c1O`: the inhibition was -0.4% (inactive).
For the compound `CSc1ncccc1C(=O)OCC(=O)N1CCOCC1`, the inhibition was 0.7% (inactive).
To `O=C(Nc1ccc(Br)cc1)c1cccc(NC(=O)C2C3CC4OC(=O)C2C4C3)c1` (stereo unspecified) belongs 11% (inactive); to `CCN1/C(=C\c2ccc3ccccc3[n+]2CC)Sc2cc(C)ccc21`, 63.6% (active).
As for `COc1ccc(-c2c(-c3ccc(OC)cc3O)nc(C)nc2C(F)(F)F)cc1`, the inhibition was 27.6% (inactive).
As to `CCCn1nc(C(=O)Nc2ccc3nc(C)sc3c2)c2ccccc2c1=O`, the inhibition is -2.4% (inactive).
Under `COc1cccc(COc2ccc(N(C)S(=O)(=O)c3ccccc3)cc2)c1` stands 72% (active).
With `O=C(NCC1CCCO1)C(C(=O)c1ccccc1)n1cc(Cl)ccc1=O` (stereo unspecified), the inhibition was 1.4% (inactive).
